Screening data (PubChem BioAssay)
Most compounds without a hit are left out; they make up all but 3.8% or so of the library.
proKLK7 act: activates the human kallikrein-7 zymogen | purified proKLK7, EDANS-DABCYL substrate fluorescence; 100% is mature enzyme control, 0% vehicle | activation, % at 7 µM | 370,000 tested, 0.9% active | AID 652039;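 active = activation above the mean of all tested compounds plus 3 SD, computed per campaign excluding outliers beyond control limits, cut at about 13% in these data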
Target sequence (P49862 whole entry, looked up): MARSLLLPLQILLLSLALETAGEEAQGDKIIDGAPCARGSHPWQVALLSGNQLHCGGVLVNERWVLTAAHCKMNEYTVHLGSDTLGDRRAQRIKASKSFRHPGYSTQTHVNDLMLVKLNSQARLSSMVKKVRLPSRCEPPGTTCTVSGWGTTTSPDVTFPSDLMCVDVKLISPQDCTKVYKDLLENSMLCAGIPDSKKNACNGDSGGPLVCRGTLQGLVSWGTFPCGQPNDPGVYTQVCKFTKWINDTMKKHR
ADAM17 inh: ADAM17 inhibition, QFRET primary screen. P78536. inhibition, % at 6.95 µM. recombinant ADAM17, EDANS/DABCYL FRET peptide cleavage. 370,000 tested, 0.83% active;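 active = inhibition above the mean of compounds lying between control limits plus 3 SD, set per campaign, cut at about 8.5% in these data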;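 also: 0% = DMSO-only wells as the low control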
rRNA inh HTS: selective bacterial rRNA inhibition in E. coli; E. coli WT GFP vs humanized-ribosome RFP mutants, fluorescence, 24 h; hits give low values; DMSO median 0, no signal -100; GFP signal change (wild-type ribosome), % (test concentration not listed); 350,000 tested, 1.6% active;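 active = significant combined selectivity score with lowered wild-type GFP, culture density cut under 30%, mutant RFP and density less affected; inactive = any of these conditions unmet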
FGF22 binding: binders of recombinant human FGF22 by thermal shift. SYPRO orange fluorescence; percent of sucrose octasulfate shift, DMSO zero. Q9HCT0. activity (Tm shift, normalised), % at 9.99 µM. 340,000 tested, 1.5% active;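 active = mean Tm shift, scaled 0 neutral to 100 positive control, at about 1.3% or above, every replicate too, limit read from the data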
Target sequence (Q9HCT0 whole entry, looked up): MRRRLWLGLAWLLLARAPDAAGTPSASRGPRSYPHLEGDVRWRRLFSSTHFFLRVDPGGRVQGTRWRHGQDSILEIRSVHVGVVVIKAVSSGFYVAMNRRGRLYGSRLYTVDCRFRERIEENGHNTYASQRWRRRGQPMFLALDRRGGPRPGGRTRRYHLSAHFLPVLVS
ADAM10 inh: inhibits human ADAM10 | inhibition, % at 7 µM | recombinant ADAM10, EDANS/DABCYL FRET peptide cleavage, 3 h | AID 720582 | O14672 | 370,000 tested, 0.62% active;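 active = inhibition above a per-campaign cutoff equal to the mean of compounds falling between control-based bounds plus 3 SD, cut at about 20% in these data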;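 also: 0% = DMSO wells while the 100% control is not disclosed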
The depositor's hits bear a star; . = no result given.

SMILES	proKLK7 act	ADAM17 inh	rRNA inh HTS	FGF22 binding	ADAM10 inh
CC1(c2ccc(OCC#N)cc2)C=C(c2ccc(OCC#N)cc2)n2nc(C(F)(F)F)nc2N1 (centres undefined)	1	6	-27*	0	17
CC(C)(C)NC(=O)CC(CC(=O)O)c1ccccc1 (centres undefined)	0	-4	14	0	-12
O=C(N[C@H]1CC[C@@H](CCNC(=O)C2CCOCC2)O[C@H]1CO)c1ccccn1	.	.	2	0	.
Cc1cc(C)n2cc(CSc3nncn3C)nc2n1	2	-97	6	43*	-244
O=C(NNC(=O)c1cc2cc3ccccc3nc2s1)c1ccc(F)cc1	5	-8	.	.	-12
O=C(Nc1ccc2ccccc2c1)c1cn(-c2ccccc2)nc1-c1cccs1	-6	-1	.	.	-2
OC[C@@H]1CC[C@@H]2O[C@H](CCc3ccc(C#CCc4ccccc4)cc3)[C@@H](n3cc(-c4ccccc4)nn3)C[C@@H]2O1	.	.	.	0	.
Cc1ccccc1C(=O)NNC(=S)NC(=O)COc1ccccc1	0	-5	-22*	0	-1
O=C(Nc1scc(-c2ccccc2)c1C(=O)O)c1ccccc1Cl	0	2	-15	37*	2
COc1ccc(CNC(=S)NCc2ccc(OC(C)C)cc2)cc1	0	1	-17	43*	7
CSc1ncccc1C(=O)OCC(=O)Nc1ccc(C)c(S(=O)(=O)N2CCOCC2)c1	1	0	-13	43*	0
COc1cccc(CC(=O)Nc2cc(S(=O)(=O)N3CCOCC3)ccc2N2CCN(C)CC2)c1	-1	-2	6	0	-8
COc1ccc2c3c([nH]c2c1)[C@@H](CO)N(Cc1ccncc1)CC31CN(S(C)(=O)=O)C1	.	.	1	.	.
CCOc1ccc(NC(=O)C(CC)n2nc(C)c3c(C)n(-c4ccccc4)nc3c2=O)cc1 (centres undefined)	1	-3	-23*	0	-9
Cc1cc(C)n(-c2ccc(C(=O)NCCCN3CCOCC3)cc2)n1	0	-2	12	44*	-4
CCOC(=O)c1ccc(S(=O)(=O)Nc2cc(C(C)(C)C)no2)cc1	0	-3	.	.	-4
COc1ccc(-n2c(=O)/c(=C\c3cccs3)s/c2=C(/C#N)C(=O)NCCN2CCOCC2)cc1	-1	-1	.	43*	0
O=S(=O)(NC1CCc2ccccc21)c1ccc(S(=O)(=O)N2CCCC2)cc1 (centres undefined)	0	0	-29*	0	3
CC(C)(CO)CNC(=O)CCc1nnc(CCCc2ccccc2)o1	0	1	3	43*	3
COCC(=O)N(C)C[C@H]1Oc2ncc(C#Cc3cccnc3)cc2C(=O)N([C@H](C)CO)C[C@H]1C	.	.	2	0	.
O=C(Nc1ccc2c(c1)OCCO2)C1CCN(S(=O)(=O)c2ccc3c(c2)OCCO3)CC1	0	-2	-32*	.	-4
CCc1cccc2c(C(=O)C(F)(F)F)cn(CC(=O)N3CCOCC3)c12	0	-2	.	43*	3
CN1CCN(C(=O)/C(=C\c2cccs2)NC(=O)c2ccccc2)CC1	0	0	4	27*	3
Cn1c(=O)c(Cc2ccccc2)c(O)c2ccccc21	2	-17	0	0	-51
Cc1cc(CNC(=S)Nc2ccc(Br)cc2Cl)nn1C	0	-2	-47*	42	-3
SMILES	proKLK7 act	ADAM17 inh	rRNA inh HTS	FGF22 binding	ADAM10 inh
Fc1cc(Br)ccc1NC(=S)NCCc1ccccc1	0	1	-50*	1.8*	4
CN1c2ccc(C#Cc3cccnc3)cc2[C@H]2[C@H](CCN2S(=O)(=O)c2ccc(F)cc2)[C@H]1CO	.	.	-2	1	.
Cc1ccc(/C=N/NC(=O)c2nnn(-c3nonc3N)c2CN(C)c2ccccc2)s1	0	-2	8	0	0
NS(=O)(=O)c1ccc(CCNC(=O)c2cc(-c3ccco3)nc3ccccc23)cc1	-1	1	16	6.2*	-3
CCS(=O)(=O)N[C@H]1CC[C@H](CC(=O)Nc2ccc(-c3ccccc3)cc2)O[C@H]1CO	.	.	-3	0	.
Cc1ncc([N+](=O)[O-])n1CC(=O)Nc1ccccc1	1	1	16	43*	7
CC(=O)Nc1ccc(NC(=O)C(C)c2cccc(C(=O)c3ccccc3)c2)cc1 (centres undefined)	0	2	.	.	8
CCC(=O)N1[C@H](CO)[C@H](c2ccccc2)C12CN(C(=O)c1ccc(F)cc1)C2	.	.	-2	0	.
O=C(CSc1nnc(COc2ccccc2)o1)Nc1nccs1	0	1	-9	0	6
CC(=O)NC(c1ccc(C)cc1)c1cc([N+](=O)[O-])c2cccnc2c1O (centres undefined)	0	5	-25*	0	19
Cc1ccccc1OCCC(=O)OCC(=O)Nc1ccc(C)c(S(=O)(=O)N2CCCCC2)c1	0	8	16	0	18
CS(=O)(=O)N(CC(=O)NCC1CCCO1)c1cccc(Cl)c1 (centres undefined)	0	-3	7	44*	-2
Cc1cccc(NC(=O)Nc2ccc(Cl)c(Cl)c2)n1	0	-3	-26*	0	-3
CC(=O)Nc1ccc2c(c1)C(=O)N(C)[C@@H]1CC[C@H](CC(=O)NCC3CC3)O[C@H]1CO2	.	.	3	0	.
CC(C)(C)c1ccc(NC(=S)NCc2cccnc2)cc1	0	-2	-22*	0	0
CCN(C(=O)COC(=O)c1cc(-c2ccccc2)nc2ccc(Br)cc12)C1CCS(=O)(=O)C1 (centres undefined)	0	-6	1	0	-4
COc1ccc(NC(=O)Nc2ccc3c(c2)C(=O)N([C@H](C)CO)C[C@H](C)[C@@H](CN(C)S(=O)(=O)c2cn(C)cn2)OCCCC[C@H](C)O3)cc1	.	.	-1	1.4*	.
CCOC(=O)C1(Cc2ccccc2Cl)CCN(Cc2csc(C(C)=O)c2)CC1	1	-2	-23*	0	-12
Cc1noc(C)c1NC(=O)Nc1cccc2c1O[C@H](CN(C)C(=O)Nc1ccc3c(c1)OCO3)[C@H](C)CN([C@@H](C)CO)C2=O	.	.	0	0	.
COc1cccc(S(=O)(=O)Nc2ccc3c(c2)[C@H]2C[C@@H](CC(=O)NCC(F)(F)F)O[C@@H](CO)[C@H]2O3)c1	.	.	-1	-1	.
C[C@H](CO)N1C[C@H](C)[C@@H](CN(C)S(=O)(=O)c2cccs2)OCCCC[C@H](C)Oc2ccc(NC(=O)CCCN(C)C)cc2C1=O	.	.	-3	0	.
C[C@@H]1CN([C@H](C)CO)C(=O)c2c(c3ccccc3n2C)-c2ccccc2CO[C@@H]1CN(C)CC1CCCCC1	.	.	2	0	.
CCCN1[C@@H]2c3ccc(C4=CCCC4)c(=O)n3C[C@@H]2[C@@H](CO)[C@@H]1C(=O)NCC	.	.	1	0	.
COc1ccc2c3c(n(C)c2c1)[C@H](CO)N(Cc1nccs1)CC31CCN(C(C)=O)CC1	.	.	2	0	.
CN1CCN(CCCN(Cc2ccco2)C(=S)Nc2ccc(Cl)cc2)CC1	0	-5	24	43*	-4
O=C(CCCN1C(=O)C(=Cc2ccc3c(c2)OCO3)SC1=S)Nc1ccc(C(=O)O)c(O)c1	0	-3	-26*	-41	-6
COc1ccc(S(=O)(=O)N[C@H]2CC[C@H](CCNC(=O)c3ccccc3F)O[C@H]2CO)cc1	.	.	-6	0	.
